About 13,000 (27%) of roughly 48,000 compounds showed an effect of 50% or more. Some of the results follow.
Each compound was assayed on Wolbachia pipientis (assay: Anti-Wolbachia Cell-Based Screen). Details: 5 µM.
Format: functional
Design: scale not given: in the data most compounds retested in dose-response had high values

| Compound | Percent Effect |
| --- | --- |
| COc1ccc(N(CCC(N)=O)C(=O)CSc2ccc(Cl)cc2)cc1 | -20.11% |
| CCCc1nc(C)cc(N2CCNC(C(=O)NCc3cccnc3)C2)n1 (centres undefined) | 0.7849% |
| O=C(c1ccccn1)N1CCc2ncnc(-c3ccncc3)c2CC1 | 88.26% |
| O=C(CCn1ccc2ccc(Br)cc21)/N=c1\[nH]nc(C2CCCO2)s1 (centres undefined) | 100.3% |
| Cn1cc(CN(Cc2ccccn2)Cc2ccccc2Cl)cn1 | 107.7% |
| CCN1CCOC(CNc2nccc(OC)n2)C1 (centres undefined) | 1.918% |
| COc1ccccc1CCN(C)C(=O)NC(C)c1nncn1C (centres undefined) | 3.532% |
| CNS(=O)(=O)c1cccc(CNc2ccc(C#N)cn2)c1 | 2.285% |
| Cc1nc2ccccn2c1CN1C[C@@H](CN(C)C)[C@@H](CO)C1 | -2.196% |
| COCC(=O)N1CCC(=O)N(C2CCCC2)Cc2ccccc21 | 125.1% |
| COC(=O)C(c1ccccc1)N(C)C(=O)c1ccnc(C)n1 (centres undefined) | 100.7% |
| CC(C)c1nnc2n1CCN(C(=O)c1cn(-c3ccccc3)nn1)C2 | 113.1% |
| Cc1ccc(F)c(C(=O)Nc2cccc(CCN3CCCC3)c2)c1 | -3.643% |
| O=C(Nc1ccc2c(c1)OCO2)N1CCN(CCn2cccn2)CC1 | 14.77% |
| CCC(NC(=O)NCc1nncn1CC)c1ccc(OC)cc1 (centres undefined) | -10.18% |
| Cc1ncsc1CN1Cc2cnn(C)c2C(COCC2CC2)C1.O=C(O)C(F)(F)F.O=C(O)C(F)(F)F (centres undefined) | -6.117% |
| Cc1cc(-c2nn(C)c(Cl)c2CN2CCN(C)C(C(=O)O)C2)no1 (centres undefined) | -9.468% |
| Cc1ccc(NC(=O)N(C)C)c(C(=O)OCC(=O)NC(C)C(C)C)c1 (centres undefined) | -0.8117% |
| CN(C)C(=O)N1CCC(c2nc3ccc(N4CCCC4)cn3n2)CC1.O=C(O)C(F)(F)F | -5.461% |
| Cc1nccc(CN2CCC(c3nnsc3S(C)(=O)=O)CC2)n1 | 2.937% |
| Cc1nc2ccccc2nc1CN1CCCC1Cn1cccn1 (centres undefined) | 15.41% |
| O=C(O)C(F)(F)F.O=C(O)C(F)(F)F.c1cnc(N2CCOCC3(CCCN(CC4CC4)C3)C2)cn1 (centres undefined) | -18.67% |
| CNC(=O)CN(C)c1cncc(OCc2ccccc2)n1 | -7.002% |
| CN(C)C(=O)NCc1cc2n(n1)CCCN(C[C@H]1[C@@H]3CNC[C@@H]31)C2 | -16.67% |
| CCCSCC(=O)N1CCCC(CO)(CCC)C1 (centres undefined) | 120.7% |
| Cc1cc2nc(C(=O)NCc3cccnc3N(C)C)cc(C)n2n1 | -11.37% |
| CCC(C)NC(=O)c1ccc(NC(=O)CCc2ccncc2)c(C)c1 (centres undefined) | -8.958% |
| Cc1csc(CNC(=O)Nc2cc(C(F)(F)F)c[nH]c2=O)n1 | -4.751% |
| Cc1cc(S(=O)(=O)Nc2onc(C)c2C)c(C)s1 | -1.825% |

Source: ChEMBL document CHEMBL3988442, “University of Dundee, Small-Polar-MMV Screening Library” (2021)
